Screens as filed in PubChem.
The list is not random: actives were taken first. Their share in the collection is about 1.6%.
KCNQ2 block = rat KCNQ2 potassium channel inhibitors, primary screen, cell-based, CHO-K1, FluxOR thallium flux, B-score; AID 2156, 2009; 310,000 compounds, 1.1% hits; 20 min; stronger effect = lower value; B-score at 10 µM;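 active = fluorescence ratio B-score at most minus 3 library SDs, with starting brightness B-score within 2 library SDs, cut at about -5.5 in these data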
Target sequence (O88943 whole entry, looked up): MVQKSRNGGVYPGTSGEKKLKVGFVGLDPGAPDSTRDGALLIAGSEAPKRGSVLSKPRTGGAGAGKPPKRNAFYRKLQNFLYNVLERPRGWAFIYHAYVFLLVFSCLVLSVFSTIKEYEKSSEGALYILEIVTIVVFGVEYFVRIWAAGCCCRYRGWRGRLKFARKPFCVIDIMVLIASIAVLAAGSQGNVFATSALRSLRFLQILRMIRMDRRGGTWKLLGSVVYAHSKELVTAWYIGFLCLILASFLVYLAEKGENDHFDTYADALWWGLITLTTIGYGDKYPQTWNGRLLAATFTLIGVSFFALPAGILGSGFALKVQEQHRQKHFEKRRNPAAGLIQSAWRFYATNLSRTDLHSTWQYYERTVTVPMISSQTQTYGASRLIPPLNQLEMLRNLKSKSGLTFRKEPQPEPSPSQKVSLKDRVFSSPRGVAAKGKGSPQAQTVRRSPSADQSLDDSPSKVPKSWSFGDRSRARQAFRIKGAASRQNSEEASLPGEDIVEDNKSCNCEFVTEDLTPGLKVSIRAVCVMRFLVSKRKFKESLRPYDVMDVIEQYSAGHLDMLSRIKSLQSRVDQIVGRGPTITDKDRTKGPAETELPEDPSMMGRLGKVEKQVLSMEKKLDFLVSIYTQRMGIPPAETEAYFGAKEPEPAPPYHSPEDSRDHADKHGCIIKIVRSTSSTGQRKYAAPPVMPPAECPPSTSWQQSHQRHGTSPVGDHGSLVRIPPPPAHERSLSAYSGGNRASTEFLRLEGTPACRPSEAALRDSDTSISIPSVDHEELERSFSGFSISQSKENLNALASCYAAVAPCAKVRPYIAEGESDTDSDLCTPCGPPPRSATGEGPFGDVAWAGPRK
KCNQ2 enhance = potentiators of rat KCNQ2 potassium channel | B-score at 10 µM | 310,000 compounds, 0.54% hits | Potassium voltage-gated channel subfamily KQT member 2 (Rattus norvegicus), O88943 | CHO-K1 KCNQ2, FluxOR thallium flux fluorescence; stronger effect = higher value;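 active = fluorescence ratio B-score at least 3 SD of library B-scores, with initial fluorescence B-score within 3 of them, cut at about 5.3 in these data; same plate scores as AID 2156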;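 also: B-score of peak minus minimum over baseline fluorescence ratio after K+ and Tl+ stimulus; positive B-score means potentiation of KCNQ2 with more thallium influx and brighter signal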
Active calls of the source: *.

Screening COc1ccc2ccccc2c1CNC(C)c1ccccc1 (configuration not stated) returned KCNQ2 block inactive and KCNQ2 enhance 1.4.
COc1ccccc1N1CCN(C(=O)c2oc3ccc(Br)cc3c2C)CC1 was read as KCNQ2 block inactive.
For Cn1c2ccccc2c2cc(/C=N/NC(=O)c3cc(O)ccc3O)ccc21 the results were KCNQ2 block -7.2* and KCNQ2 enhance -7.2.
`Cc1ccc(OCCCSc2ncccn2)cc1C` gave KCNQ2 block inactive.
For CC(=O)c1c(C)[nH]c(C(=O)NNC(=O)COc2ccc(Cl)cc2C)c1C the results were KCNQ2 block -5.8* and KCNQ2 enhance -5.8.
O=[N+]([O-])c1ccccc1Oc1cnc2ccccc2n1 was read as KCNQ2 block inactive and KCNQ2 enhance 1.1.
Screening Cc1ccc(S(=O)c2snnc2C)cc1 (configuration not stated) returned KCNQ2 block inactive.
CC1CCN(S(=O)(=O)c2ccc3nc(N4CCN(c5ccccc5)CC4)ccc3c2)CC1 was read as KCNQ2 block inactive and KCNQ2 enhance 1.3.
`COc1ccccc1CCNC(=O)C(=O)NCC1CCCN1S(=O)(=O)c1ccccc1` (configuration not stated) gave KCNQ2 block inactive and KCNQ2 enhance 0.73.
For Cc1ccc(C(=O)Oc2cccnc2)cc1[N+](=O)[O-] the results were KCNQ2 block inactive and KCNQ2 enhance 6.1*.
For CC1CCN(c2oc(-c3ccccc3Cl)nc2C#N)CC1 the results were KCNQ2 block inactive.
For O=C(c1cccc(Cl)c1)N1CCC(=O)N(C(COCc2ccccc2)Cc2ccccc2)CC1 (configuration not stated) the results were KCNQ2 block -5.8* and KCNQ2 enhance -5.8.
For COc1ccc(-c2[nH]n(-c3ccc([N+](=O)[O-])cc3)c(=O)c2C=NCCN2CCNCC2)cc1 the results were KCNQ2 block inactive.
CCCCNC(=O)Cn1c2c(c(-c3ccccc3Cl)cc1=O)CCC2 was read as KCNQ2 block inactive and KCNQ2 enhance 0.07.
For Cc1cc(=S)nc(-c2ccccn2)[nH]1 the results were KCNQ2 block inactive and KCNQ2 enhance 2.4.
CCOc1ccc(OCC)c(NC(=O)CN2CCN(c3cc(C)ccc3C)CC2)c1 was read as KCNQ2 block -5.6* and KCNQ2 enhance -5.6.
`CCS(=O)CC(=O)Nc1c(-c2ccccc2)oc2ccccc2c1=O` (configuration not stated) gave KCNQ2 block inactive.
Screening COc1cc(C(=O)OCC(=O)c2c[nH]c3ccccc23)ccc1OCC(=O)N1CCOCC1 returned KCNQ2 block inactive.
Screening O=C1C(Cl)=C(N2CCCCC2)C(=O)C(Cl)=C1c1cnc(N2CCCCC2)s1 returned KCNQ2 block inactive.
`CCOC(=O)c1cc2c(=O)n3ccccc3nc2n(CCOC)c1=NC(=O)C(C)(C)C` gave KCNQ2 block inactive and KCNQ2 enhance 9.7*.
C=CCNC(=S)Nc1nc2c(cc1C(=O)OCC)CCCC2 was read as KCNQ2 block inactive and KCNQ2 enhance 4.3.
O=C(CNC(=O)Cc1cccc2ccccc12)NCc1ccc(F)cc1 was read as KCNQ2 block inactive.
Screening COc1ccc(CCN(Cc2nc(-c3ccccc3)no2)Cc2nc(-c3ccccc3)no2)cc1OC returned KCNQ2 block -6.2* and KCNQ2 enhance -6.2.
`COc1ccc(CN2CCN(Cc3c[nH]c4ccccc34)CC2CCO)c(F)c1` (configuration not stated) gave KCNQ2 block inactive.
`S=c1[nH]c2ccc(Cl)cc2s1` gave KCNQ2 block inactive and KCNQ2 enhance 21*.
For COc1cccc(-c2cc3nc4c(c(NCC(C)(C)CN(C)C)n3n2)CCCC4)c1 the results were KCNQ2 block -7.7* and KCNQ2 enhance -7.7.
CCOC(=O)C1=NN(C(=O)c2ccco2)C2(CC2)C1 was read as KCNQ2 block inactive and KCNQ2 enhance 0.13.
Screening O=[N+]([O-])c1cnc(Sc2ccncn2)s1 returned KCNQ2 block inactive.
`Cc1ccc(N=Nc2ccc(O)cc2)c(Br)c1` gave KCNQ2 block -5.7* and KCNQ2 enhance -5.7.
Screening Cc1ccc(Nc2cc(C)c(O)c(C)c2)cc1 returned KCNQ2 block inactive.
CCOc1ccc(N2CC(C(=O)Nc3cccc(S(=O)(=O)NC4=NCCC4)c3)CC2=O)cc1 (configuration not stated) was read as KCNQ2 block inactive.
Screening Cc1ccc(COCC(CC(C)C)N2CCN(C(=O)c3cccc(C(F)(F)F)c3)CCC2=O)cc1 (configuration not stated) returned KCNQ2 block inactive.
